# According to the supplement of paper PMC10338343:
# ± gives the standard deviation. The full ranking holds about 6,600 sequences; the median of “pre-steady-state target cleavage rate” is about 0.07, and the highest 2% start at about 0.72. The sample as a whole holds a higher share of the highest values than the screen did.
# System: MIWI (PIWIL1) piRISC loaded with Kctd7 piRNA (30 nt)
# Test: pre-steady-state target cleavage rate (min^-1); MIWI and MILI are mouse PIWI proteins and EfPiwi is from a freshwater sponge; tags in brackets are library labels; higher = faster piRNA-guided slicing of the target
# Details: guide: Kctd7 piRNA 5'p-UGUUAAUCUCUCAGAGAAGGUGACAGUGAU; auxiliary factor: 500 nM mouse GTSF1
# Description: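 Cleave-'n-Seq: a library of target RNAs (target site embedded in constant flanks, ACAGCATTCCGCGTTAGTGATATCCG... 5' flank; DNA-blocked outside the site) at 0.1 nM was incubated with 1 nM active mouse MILI or MIWI piRISC (synthetic 5'-monophosphorylated piRNA guide) with or without 500 nM mouse GTSF1 at 33 °C for 1 min to 16 h. Uncleaved targets were sequenced and normalised to non-target controls, and the pooled three trials were fitted to a burst-and-steady-state model to give the pre-steady-state cleavage rate (min^-1; k3 is constrained to at most 1e-4). Sequence is the target site only; target names encode pairing extent (gX:gY) and contiguous / 1-mismatch / 2-mismatch / bulge geometry. Fits with R² ≤ 0 are excluded.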
row,Sequence,pre-steady-state target cleavage rate
1,UACAGUGUCACCUUCUCUGAGAGAUUAACA,0.663 ± 0.034
2,UUCACUGUCAUCUUCUCUGAGAGAUUAACA,0.596 ± 0.027
3,UAGUGACACACCAACUCUGAGAGAUUAACA,0.0222 ± 0.0043
4,AUCAGUGUCACCUUGUCUGAGAGAUUAACA,0.209 ± 0.029
5,UAGUGACAGUCCUUCUCUGAGACAUUAACA,0.0121 ± 0.0033
6,AUGACUGUCAGCUUCUCUGAGAGAUUAACA,0.721 ± 0.046
7,UAGUCUCGUCACCUUCUCUGAGAGAUUAACA,0.571 ± 0.025
8,AUCACUGUCACGUUCUCUGAGAGAUUAACA,0.821 ± 0.043
9,AACACUGUCACGUUCUCUGAGAGAUUAACA,0.71 ± 0.035
10,UACACUCUCACCUUCUCUGAGUGAUUAACA,0.0216 ± 0.0064
11,UAGUCGGUCACCUUCUCUGAGAGAUUAACA,0.73 ± 0.037
12,UAGUGUGUCAGCUUCUCUGAGAGAUUAAGA,0.0938 ± 0.015
13,AUCACUGUCACCUUCCCUGAGAGAUUAACA,0.449 ± 0.064
14,UAGAGUGACACCUUCUCUGAGAGAUUAACA,0.55 ± 0.023
15,UAGUGUGUCACGUUCUCUGAGAGAAUAACA,0.19 ± 0.037
16,UUCACUGUCACCUUCUCUCUGAGAUUAACA,0.0263 ± 0.0076
17,UAGUCUGUCAACUUCUCUGAGAGAUUAACA,0.593 ± 0.024
18,AUCACUGUCACGUUCACUGAGAGAUUAACA,0.44 ± 0.025
19,UACACUGUCACCAUUCUCUGAGAGAUUAACA,0.674 ± 0.035
20,UAGUGUCUCAGCUUCUCUGAGAGAUUAACA,0.437 ± 0.031
21,UAGUGUGUCACCUACUCUGAGAGAUUAACA,0.598 ± 0.054
22,UAGUGAGUCACCUUCUCUGAGAGUAUAUGA,0.0298 ± 0.012
23,UAGUGACAGUGGAAGUCUGAGACAUAAACA,< 0.0001
24,AUCACUGUCACCUUUCUCUGAGAGAUUAACA,0.599 ± 0.034
25,UAGAGUGUCACCAUCUCUGAGAGAUUAACA,0.741 ± 0.045

row,Sequence,pre-steady-state target cleavage rate
1,AUGACUGUCACCUUCUCUGAGAGAUUAAGA,0.205 ± 0.028
2,UACACUGUCACUUUCUCUGAGAGAUUAACA,0.725 ± 0.025
3,UUGACUGUCACCUUCUCUGAGACAUUAACA,0.0684 ± 0.0093
4,UAGACAGUCACCUUCUCUGAGAGAUUAACA,0.656 ± 0.033
5,UAGUGACAGACCUUCUCUGAGAGACUAACA,0.0225 ± 0.0061
6,UUCACUGUCACAUUCUCUGAGAGAUUAACA,0.682 ± 0.031
7,AUCACUGUCGCCUUCUCUGAGAGAUUAACA,0.819 ± 0.053
8,AUCACUUUCACCUUCUCUGAGAGAUUAACA,0.622 ± 0.027
9,AGCACUGUCACCUUCUCUGAGAGAUUAACA,0.765 ± 0.044
10,UAGUGUGUCACCUACUCUCAGAGAUUAACA,0.0454 ± 0.009
11,AUCACUGUAACCUUCUCUGAGAGAUUAACA,0.651 ± 0.03
12,UAGACUGUCGACCUUCUCUGAGAGAUUAACA,0.121 ± 0.013
13,UAGUGACUCACCAUCUCUGAGAGUUUAACA,0.173 ± 0.035
14,UAGACCUGUCACCUUCUCUGAGAGAUUAACA,0.652 ± 0.043
15,UUCAGUGUCACCUUCUCUGAGAGAUUUUGA,0.161 ± 0.043
16,AUCAACUGUCACCUUCUCUGAGAGAUUAACA,0.737 ± 0.049
17,AUCACUGUCACCUUGUCUGAGAGAUAAACA,0.552 ± 0.085
18,AUCUACUGUCACCUUCUCUGAGAGAUUAACA,0.719 ± 0.041
19,UACACUGUCACCGUUCUCUGAGAGAUUAACA,0.586 ± 0.03
20,UACACUGUGACCUUGUCUGAGAGAUUAACA,0.0711 ± 0.013
21,UUCACUGAUCACCUUCUCUGAGAGAUUAACA,0.653 ± 0.052
22,UACACUCUCACCUUCUCUGUGAGAUUAACA,0.141 ± 0.014
23,AUCACUGUCACCAUCUCUGAGAGAUAAACA,0.31 ± 0.03
24,UAGACUGUCAACCUUCUCUGAGAGAUUAACA,0.282 ± 0.023
25,AUCACUGUCACCUUCACUGAGACAUUAACA,0.252 ± 0.024

row,Sequence,pre-steady-state target cleavage rate
1,UAGACUGUCAGCUUCUCUGAGAGAUUAUCA,0.171 ± 0.024
2,UACACUGUCCACCUUCUCUGAGAGAUUAACA,0.496 ± 0.038
3,UAGAGCUGUCACCUUCUCUGAGAGAUUAACA,0.706 ± 0.047
4,UAGACUUCACCUUCUCUGAGAGAUUAACA,0.576 ± 0.04
5,UACACUGUCACCUUCUCUGAGUGAUUUACA,0.0176 ± 0.0081
6,UAGUGACUCACCUUGUCUGUGAGAUUAACA,0.0416 ± 0.0061
7,UAGUCUCUCACGUUCUCUGAGAGAUUAACA,0.0195 ± 0.0042
8,UUCUCUGUCACCUUCUCUGAGAGAUUAACA,0.585 ± 0.031
9,UUCACUGUGCACCUUCUCUGAGAGAUUAACA,0.606 ± 0.05
10,AUCACCGUCACCUUCUCUGAGAGAUUAACA,0.67 ± 0.026
11,UAGUGUCUCACCUUCACUGAGAGAUUAACA,0.276 ± 0.019
12,UACACCGUCACCUUCUCUGAGAGAUUAACA,0.78 ± 0.04
13,UCCACUGUCACCUUCUCUGAGAGAUUAACA,0.68 ± 0.028
14,AUCAGCUGUCACCUUCUCUGAGAGAUUAACA,0.792 ± 0.043
15,UAGACUGACACCUUCUCUGAGAGAUUAACA,0.62 ± 0.035
16,UAGACUGUCUGGUUCUCUGAGAGAUUAUGA,< 0.0001
17,UUCACUGUCACCUUGUCUGAGAGAUUUUGA,1.06 ± 0.27
18,UACACCUGUCACCUUCUCUGAGAGAUUAACA,0.79 ± 0.051
19,UUCACUUGUCACCUUCUCUGAGAGAUUAACA,0.63 ± 0.09
20,UAGACUCUCACCUUCUCUGAGAGAUUAACA,0.431 ± 0.029
21,UACCCUGUCACCUUCUCUGAGAGAUUAACA,0.638 ± 0.034
22,AUCUCUGUCACCAUCUCUGAGAGAUUAACA,0.633 ± 0.03
23,UAGUGUGUCACCUUCUCUGAAGAGAUUAACA,0.00762 ± 0.0051
24,UAGUGAGUCACCUUCUCUGAGAGAUUAUGA,0.088 ± 0.019
25,UAGUGACUGCACCUUCUCUGAGAGAUUAACA,0.77 ± 0.05

row,Sequence,pre-steady-state target cleavage rate
1,UACACUGCUCACCUUCUCUGAGAGAUUAACA,0.623 ± 0.035
2,UAGUGAGUCACCUUCUGUGAGAGAUUUUGA,0.012 ± 0.0055
3,UUCACUGUCACCUAGUCUGAGAGAUUUUGA,0.111 ± 0.03
4,UACCACUGUCACCUUCUCUGAGAGAUUAACA,0.773 ± 0.044
5,UUCUCUGUCACCUUCUCUGAGAGAUAUUGA,0.0992 ± 0.024
6,UUCACUGUCAACCUUCUCUGAGAGAUUAACA,0.271 ± 0.019
7,UACACUGUGACCUUCUCUGAGAGAUUAACA,0.464 ± 0.037
8,UACACUGUCGACCUUCUCUGAGAGAUUAACA,0.229 ± 0.026
9,UACACGUGUCACCUUCUCUGAGAGAUUAACA,0.563 ± 0.026
10,UUCACUGACACCUUCUCUGAGAGUUUAACA,0.591 ± 0.11
11,AUUACUGUCACCUUCUCUGAGAGAUUAACA,0.713 ± 0.032
12,UAGAGACUCACCUUCUCUGAGAGAUUAUGA,0.0764 ± 0.014
13,UAGACUGUCACCUCUCUGAGAGAUUAACA,0.321 ± 0.036
14,UAGACUGUCACCAUCUCUGAGAGAUUAACA,0.741 ± 0.052
15,AUCACUGUCACCUUCUCUGAGAGAUUAAUCA,0.381 ± 0.04
16,UUCAGUGUCACCAUCUCUGAGAGAUUAACA,0.585 ± 0.037
17,UUCACUGUCACCUUCUCCUGAGAGAUUAACA,0.795 ± 0.21
18,AUCACUGUCACCUUCAUCUGAGAGAUUAACA,0.275 ± 0.053
19,UAGUGACUGACCUUCUCUGAGAGAUUAACA,0.363 ± 0.037
20,UAGACUGUCACCUACUCUGAGAGAUUAACA,0.666 ± 0.049
21,AUCCCUGUCACCUUCUCUGAGAGAUUAACA,0.644 ± 0.051
22,AUCACUGUCACUUUCUCUGAGAGAUUAACA,0.794 ± 0.04
23,UAGUGACUCUACCUUCUCUGAGAGAUUAACA,0.122 ± 0.014
24,ACACUGUCACCUUCUCUGAGAGAUUAACA,0.772 ± 0.044
